# Measured values: PubChem BioAssay (EPA / NIEHS)
# Activity calls are given as the source filed them. How the source made its calls: active means hit-call score of the fitted dose curve at least 0.9, where 1 is the maximum; inactive means score below 0.9.
# Test: ATG_Oct_MLP_CIS: Attagene CIS-FACTORIAL HepG2 Assay for human Octamer-Binding Transcription Factor (Oct) (AID 2282993)
# Details: HepG2 Attagene cis-factorial Oct reporter, mRNA; actives raise or lower the signal
# Protocol: ATG_CIS is a cell-based, multiplexed-readout assay that uses HepG2, a human liver cell line, with measurements taken at 24 hours after chemical dosing in a 24-well plate.ATG_Oct_MLP_CIS is one of 52 assay component(s) measured or calculated from the ATG_CIS assay. It is designed to make measurements of mRNA induction, a form of inducible reporter, as detected with fluorescence intensity signals by Reverse transcription polymerase chain reaction (RT-PCR) and Capillary electrophoresis technology.Data from the assay component ATG_Oct_MLP_CIS was analyzed into 1 assay endpoint. This assay endpoint, ATG_Oct_MLP_CIS, was analyzed with bidirectional fitting relative to DMSO as the negative control and baseline of activity. Using a type of inducible reporter, measures of mRNA for gain or loss-of-signal activity can be used to understand the reporter gene at the transcription factor-level as they relate to the gene POU2F1. Furthermore, this assay endpoint can be referred to as a primary readout, because this assay has produced multiple assay endpoints where this one serves a reporter gene function. To generalize the intended target to other relatable targets, this assay endpoint is annotated to the dna binding intended target family, where the subfamily is POU domain protein.
# Human liver HepG2 cells are transiently transfected with multiple reporter transcription units (MRTUs) in 6-well plates using FuGene 6 reagent (Roche; 3 ml FuGene/1 mg DNA). The MRTU constructs are regulated by a cis-regulating element (promoter). […] A major difference between the CIS and TRANS system is that in CIS activities of endogenous TFs are measured, whereas the TRANS assay evaluates changes in activities of exogenous, chimeric NR-Gal4 proteins. […] At the end of 24 hour incubation, total RNA was isolated using TriZol reagent (Invitrogen). The isolated RNA is then reverse-transcribed using oligo(dT) primer and Mo-MLV reverse transcriptase (Invitrogen) with DNAse I (Ambion) treatment for 30 min. The one-tenth of the produced cDNA was amplified by PCR using Taq DNA polymerase (Invitrogen) and two reporter sequence-specific primers. The PCR products were fluorescently labeled by primer extension with 6-arboxyfluorescein (6-FAM) 5'-labeled reporter sequence-specific primer (2 min at 95 C, 20 s at 68 C and 10 min at 72 C) and these products were digested with 5U of HpaI (New England Biolabs) for 2h at 37 C. The fragments were purified using Qiaquick PCR columns (Qiagen), analyzed on an ABI 3130xL genetic analyzer (Applied Biosystems) with peak positions identified by using a set of X-rhodamine (ROX)-labeled MapMarker1000 molecular weight standards (BioVentures). The raw capillary electrophoresis data was processed using Attagraph software (Attagene).
Structure (SMILES),AC50,outcome
C=CC(=O)OCC(C)OCC(C)OCC(C)OC(=O)C=C (stereo not given),29.5 µM (active),–
CCN1CCCC1=O,–,inactive
C=Cc1cccc(C)c1,–,inactive
CCC(C)C(=O)OCCc1ccccc1 (stereo not given),–,inactive
Cc1ccc([N+](=O)[O-])cc1N,–,inactive
CCCCC(C=O)CC (stereo not given),–,inactive
CC1C(C)(C)C2=C(C(=O)CCC2)C1(C)C (stereo not given),–,inactive
O=C(O)CCC(=O)O,–,inactive
C=CC(=O)NC(C)(C)C,–,inactive
CCCCCCCO,–,inactive
CC(=O)/C=C/C1C(C)=CCCC1(C)C (stereo not given),–,inactive
CC(C)OC(=O)c1ccccc1,–,inactive
CC(C)c1ccc(O)c(C(C)C)c1,–,inactive
CCCCCCOc1ccc(N)cc1,–,inactive
CCCCCCCCCCCCc1ccc(O)cc1,–,inactive
Cc1cc(C)c(C=O)c(C)c1,–,inactive
CCCCC/C=C\C/C=C\CCCCCCCC(=O)O,–,inactive
CCCCNS(=O)(=O)c1ccccc1,–,inactive
CC12CCC(CC1)C(C)(C)O2,–,inactive
CCOc1ccc(NC(N)=O)cc1,–,inactive

Structure (SMILES),AC50,outcome
C=Cc1ccc(OC(C)=O)cc1,55.4 µM (active),–
CC(=O)OC/C=C(/C)CCC=C(C)C,–,inactive
CCCCNS(=O)(=O)c1ccc(C)cc1,–,inactive
CCCCC1CCC(=O)O1 (stereo not given),–,inactive
Cc1c[nH]c(=O)[nH]c1=O,–,inactive
N#Cc1ccc(C(c2ccc(C#N)cc2)n2cncn2)cc1,–,inactive
CCc1occc(=O)c1O,–,inactive
NNS(=O)(=O)c1ccc(Oc2ccc(S(=O)(=O)NN)cc2)cc1,–,inactive
CCC[Si](OC)(OC)OC,–,inactive
CC(Cl)COP(=O)(OCC(C)Cl)OCC(C)Cl (stereo not given),–,inactive
O=C(O)CC(C(=O)O)S(=O)(=O)O (stereo not given),–,inactive
CN1CCN(C)CC1,–,inactive
CC(C)CCOCc1ccccc1,–,inactive
CC(C)=NNC(N)=S,–,inactive
CCc1cccc(CC)c1,–,inactive
CCCCCC(=O)OCC,–,inactive
CC(=O)OCc1ccccc1,–,inactive
C=C(C)OC(C)=O,–,inactive
CCC(C)(O)CCCC(C)C (stereo not given),–,inactive
C1CNCCN1,–,inactive
